This is part of a sample that, as a whole, favours compounds with a hit. Of some 79,000 tested, about 15% had one in any assay. Unmarked numbers belong to inactive results. No stated cut-off is given here; in the data, active means growth inhibition above about 70%; inactive means the rest. Where a SMILES comes first, the peptide text is derived from it. The star is where a group is joined. Boc = CC(C)(C)OC(=O)*
experiment: NCI Yeast Anticancer Drug Screen. Data for the rad50 strain (AID 155);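 further: 0% = growth of vehicle-only cultures of the same strain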; settings: S. cerevisiae rad50 strain growth inhibition; at 50.0 µM; active compounds read high
How it was run: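 Cells are treated with compound, grown, and their growth is then scored against vehicle-only cultures of the same repair-deficient yeast strain.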

SMILES | growth inhibition [%]
O=c1cc(-c2ccc(F)cc2)oc2ccccc12 | 40
Nc1cccc2c1C(=O)c1cccc(Nc3ccc4c(c3)C(=O)c3ccccc3C4=O)c1C2=O | -2.95
COC(=O)c1ccccc1O | -3.4
COc1c2cc3c(cc2nc2occc12)OCO3 | 1.1
O=S1CCCO1 (stereo not given) | -7.55
CCOC(=O)C(CC(C)C)NC(=O)C(Cc1ccccc1)NC(=O)CNC(=O)OC(C)(C)C (stereo not drawn) (Boc-Gly-Phe-Leu-OEt; configuration not given here) | 7.65
O=C(/C(=C(/Br)I)c1ccccc1)c1ccccc1 | -13.8
O=P(c1ccccc1)(c1ccccc1)N1CC1c1ccccc1 (stereo not given) | 8.95
CC(=O)NNC(=S)/N=C/c1c(C)[nH]n(-c2ccccc2)c1=O | 4.6
CCOC(=O)Nc1cc(Cl)c2ncn(C(=O)OCC)c2n1 | 40.3
C#CCC1(C(=O)OCC)C(=O)c2ccccc2N(C)C1=O (stereo not given) | 16.9
CC(=O)OCC1OC(OC(C)=O)C(NS(=O)(=O)c2ccc(C)cc2)C(OC(C)=O)C1OC(C)=O (stereo not given) | 18.3
COc1cc(C2[C@H]3C(=O)N(c4ccc(Cc5ccc(N6C(=O)[C@@H]7ON(c8ccccc8)C(c8cc(OC)c(OC)c(OC)c8)[C@@H]7C6=O)cc5)cc4)C(=O)[C@H]3ON2c2ccccc2)cc(OC)c1OC (stereo not given in full) | -2.25
c1ccc(C2(c3ccccc3)c3ccccc3-c3ccccc32)cc1 | -16.2
CC1COC(C(C)C)(C(C)C)O1 (stereo not given) | -8.6
CCc1cccc(CC)c1NC(=O)c1ccccc1Br | 2.5
Nc1cccc2c(O)cc(S(=O)(=O)O)cc12 | -1.35
CC(C)(C)c1ccnc(C(O)(C(F)(F)F)C(F)(F)F)c1 | -3.4
CCCCCCCCCCCCCCCCCC(=O)N/N=C/c1ccc(Cl)cc1 | -6.2
Cc1[nH]c2cc([N+](=O)[O-])ccc2c1C | 0.45

SMILES | growth inhibition [%]
COc1cc(NC(C)=O)c2nccnc2c1 | -16.4
CCOC(=O)C1=CC(C)(C(=O)OCC)Nc2c(nc(N)[nH]c2=O)N1 (stereo not given) | -42.5
CC(=O)c1cccc(NC(=O)c2cccc(Cl)c2)c1 | -1.9
Cc1cc2c(c3c1C(=O)CC3)CCCC2(C)C | 9.3
CCCC(=O)OC(C)COc1ccccc1 (stereo not given) | 31.4
CN(C)c1ccc(C2(c3ccc(N(C)C)cc3)NNC(=O)c3ccccc32)cc1 | 17.2
O=C(Nc1cccc([N+](=O)[O-])c1)C(=O)C(C(=O)c1ccccc1F)C1OC(=O)C2C=CC=CC21 (stereo not given) | 5.5
NNC(=O)c1nc[nH]c1C(=O)NN | 2.95
Cc1ccc(S(=O)(=O)Oc2ccc(N(CC(=O)O)S(=O)(=O)c3ccc(C)cc3)cc2)cc1 | 45.3
CCCCCNC(=O)CCC | 22.6
CC(=Nc1cccc2ccccc12)c1c(O)cc(C)oc1=O | 20.4
CN(C)CCOc1ccccn1 | 9.45
CC(C)(C)c1cc(C2OC(N)=C(O)C2=O)cc(C(C)(C)C)c1O (stereo not given) | 13.4
CC1OC(c2ccccc2)C(=O)N1C1(C)C(=O)N2CCOC21c1ccccc1 (stereo not given) | 8.4
Cc1ccc(-c2ccc(C)cc2)cc1 | -31.2
COc1ccc(C(c2cc3c(cc2O)OCO3)n2ccnc2)cc1 (stereo not given) | 9.45
Cc1ccc(S(=O)(=O)c2ccc(O)c(C)c2)c(O)c1 (tested in a mixture with another compound) | 36.6
COc1ccc2c(=O)c(O)c(-c3ccccc3)oc2c1 | 22.8
COc1cc([N+](=O)[O-])c(S(=O)(=O)O)cc1-n1nc(-c2ccccc2)n[n+]1-c1cc(S(=O)(=O)[O-])c([N+](=O)[O-])cc1OC | -5.65
O=C(CN1CCN(c2ccccc2)CC1)n1nnc2ccccc21 | -9.4

experiment: NCI Yeast Anticancer Drug Screen. Data for the mec2-1 strain (AID 157); settings: S. cerevisiae mec2-1 strain, at 50.0 µM, active compounds read high
How it was run: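 Compounds were applied to mec2-1 yeast cells. Their growth was then compared with that of vehicle-treated cultures to give growth inhibition.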

SMILES | growth inhibition [%]
O=c1cc(-c2ccc(F)cc2)oc2ccccc12 | -7.45
Nc1cccc2c1C(=O)c1cccc(Nc3ccc4c(c3)C(=O)c3ccccc3C4=O)c1C2=O | -2.7
COC(=O)c1ccccc1O | 2.25
COc1c2cc3c(cc2nc2occc12)OCO3 | -5.35
O=S1CCCO1 (stereo not given) | -8.6
CCOC(=O)C(CC(C)C)NC(=O)C(Cc1ccccc1)NC(=O)CNC(=O)OC(C)(C)C (stereo not drawn) (Boc-Gly-Phe-Leu-OEt; configuration not given here) | 7.35
O=C(/C(=C(/Br)I)c1ccccc1)c1ccccc1 | 16
O=P(c1ccccc1)(c1ccccc1)N1CC1c1ccccc1 (stereo not given) | 12.9
CC(=O)NNC(=S)/N=C/c1c(C)[nH]n(-c2ccccc2)c1=O | -7.95
CCOC(=O)Nc1cc(Cl)c2ncn(C(=O)OCC)c2n1 | 16.2
C#CCC1(C(=O)OCC)C(=O)c2ccccc2N(C)C1=O (stereo not given) | 1.55
CC(=O)OCC1OC(OC(C)=O)C(NS(=O)(=O)c2ccc(C)cc2)C(OC(C)=O)C1OC(C)=O (stereo not given) | 4.25
COc1cc(C2[C@H]3C(=O)N(c4ccc(Cc5ccc(N6C(=O)[C@@H]7ON(c8ccccc8)C(c8cc(OC)c(OC)c(OC)c8)[C@@H]7C6=O)cc5)cc4)C(=O)[C@H]3ON2c2ccccc2)cc(OC)c1OC (stereo not given in full) | 5.2
c1ccc(C2(c3ccccc3)c3ccccc3-c3ccccc32)cc1 | 17.4
CC1COC(C(C)C)(C(C)C)O1 (stereo not given) | -30.1
CCc1cccc(CC)c1NC(=O)c1ccccc1Br | 1.85
Nc1cccc2c(O)cc(S(=O)(=O)O)cc12 | -19.2
CC(C)(C)c1ccnc(C(O)(C(F)(F)F)C(F)(F)F)c1 | -12.2
CCCCCCCCCCCCCCCCCC(=O)N/N=C/c1ccc(Cl)cc1 | -8.95
Cc1[nH]c2cc([N+](=O)[O-])ccc2c1C | -35.2

SMILES | growth inhibition [%]
COc1cc(NC(C)=O)c2nccnc2c1 | -21.6
CCOC(=O)C1=CC(C)(C(=O)OCC)Nc2c(nc(N)[nH]c2=O)N1 (stereo not given) | -12.9
CC(=O)c1cccc(NC(=O)c2cccc(Cl)c2)c1 | -4.3
Cc1cc2c(c3c1C(=O)CC3)CCCC2(C)C | 3.9
CCCC(=O)OC(C)COc1ccccc1 (stereo not given) | 5.8
CN(C)c1ccc(C2(c3ccc(N(C)C)cc3)NNC(=O)c3ccccc32)cc1 | 7.95
O=C(Nc1cccc([N+](=O)[O-])c1)C(=O)C(C(=O)c1ccccc1F)C1OC(=O)C2C=CC=CC21 (stereo not given) | 15.9
NNC(=O)c1nc[nH]c1C(=O)NN | -2.6
Cc1ccc(S(=O)(=O)Oc2ccc(N(CC(=O)O)S(=O)(=O)c3ccc(C)cc3)cc2)cc1 | 9.8
CCCCCNC(=O)CCC | 1.2
CC(=Nc1cccc2ccccc12)c1c(O)cc(C)oc1=O | 12.2
CN(C)CCOc1ccccn1 | -27.4
CC(C)(C)c1cc(C2OC(N)=C(O)C2=O)cc(C(C)(C)C)c1O (stereo not given) | 11.1
CC1OC(c2ccccc2)C(=O)N1C1(C)C(=O)N2CCOC21c1ccccc1 (stereo not given) | 11.2
Cc1ccc(-c2ccc(C)cc2)cc1 | -38
COc1ccc(C(c2cc3c(cc2O)OCO3)n2ccnc2)cc1 (stereo not given) | 11.8
Cc1ccc(S(=O)(=O)c2ccc(O)c(C)c2)c(O)c1 (tested in a mixture with another compound) | 22.9
COc1ccc2c(=O)c(O)c(-c3ccccc3)oc2c1 | -18.9
COc1cc([N+](=O)[O-])c(S(=O)(=O)O)cc1-n1nc(-c2ccccc2)n[n+]1-c1cc(S(=O)(=O)[O-])c([N+](=O)[O-])cc1OC | 4.15
O=C(CN1CCN(c2ccccc2)CC1)n1nnc2ccccc21 | -3.9
